Experimental data taken from PubChem BioAssay AID1789 (The Scripps Research Institute Molecular Screening Center, 2009).
Screen size: about 290,000 compounds; about 2,700 (0.93%) were called active.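 How the source made its calls: active means inhibition above the screen-wide mean plus 3 SD, computed separately per campaign (cut at about 16% in these data); inactive means the rest.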 Shown is part of a subset that was picked to be rich in actives.

Tested on: Heat shock protein HSP 90 (rabbit reticulocyte lysate; luciferase refolding)
Assay: inhibitors of HSP90 chaperone activity – cell lysate, luminescence, primary screen (AID 1789);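 further: 0% = DMSO wells and 100% = 60 µM geldanamycin wells; inhibitors lower the luminescence because luciferase stays unfolded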
Conditions: 3 h, at 5.6 µM, stronger effect = higher value

inhibition, active:
CCN(CC)CCn1c(N)c(S(=O)(=O)c2ccccc2)c2nc3ccccc3nc21 22.7%
CN(CCO)c1ccc(/C=N/Nc2nncc3ccccc23)cc1 58.9%
CCN(CCCNC(=O)c1ccc2c(c1)NC(=O)CN2C)c1cccc(C)c1 19.6%
C=CCn1c(C)cc(C2=NNC(=NCC)SC2)c1C 44.5%
CCOc1ccc(OCc2ccc(C(=O)Nc3cccc(C)n3)o2)cc1 16.8%
COc1ccc(C(=O)/C=C/Nc2ccccn2)cc1 65.4%
CCOc1c(Br)cc(/C=C2\C(=O)N(CCC#N)N=C2C)cc1OC 32.1%
O=c1oc2ccccc2cc1-c1cn(-c2ccccc2)c(=S)[nH]1 65.7%
Cc1cc(C)nc(S/C=C/C(=O)c2ccccc2)n1 34.3%
COc1ccc(C(=O)Nc2ccccc2C(=O)N/N=C/c2ccccc2OC)cc1 50.3%
Cc1ccc(-c2cn3cc([N+](=O)[O-])ccc3n2)cc1 26.2%
CSCCC(C(=O)NC1=NCCS1)N1C(=O)c2ccccc2C1=O (configuration not stated) 33.2%
Cc1ccc(C(=O)O/N=C(\N)c2ccccn2)cc1Cl 42.5%
CCC(=C/c1sc2ccc3ccccc3c2[n+]1C)/C=C1\Sc2ccc3ccccc3c2N1C 19.1%
Cc1ccc(Nc2nc(-c3sc(NC(=O)c4ccccc4)nc3C)cs2)cc1 48.7%
CCOc1ccc(OCc2ccc(C(=O)N(C)c3ccccc3)o2)cc1 23%
CCOc1ccc(OCc2cccc(C(=O)N(CC)CC)c2)cc1 19.7%
Nc1ccc(-c2nnc(-c3ccccc3)o2)cc1 20.3%
Cc1cc(C(=O)COC(=O)C2CC2)c(C)n1-c1ccc(F)cc1 84.2%

inhibition, inactive:
Cc1cc(=O)oc2cc(OC(C)C(=O)NCCc3ccc(S(N)(=O)=O)cc3)ccc12 (configuration not stated) -1.68%
CCCc1nc2ccccc2c(C(=O)OCC(=O)c2ccc3c(c2)NC(=O)CO3)c1CC 10.5%
COc1ccc(N2C(=O)NC(NS(=O)(=O)c3ccc(Cl)cc3)(C(F)(F)F)C2=O)cc1 (configuration not stated) 1.44%
C=Cn1cc[n+](CC(=O)c2ccc(OC)c(OC)c2)c1 9.58%
O=C(Oc1ccc(-c2nc(-c3ccccn3)no2)cc1)c1ccccc1 3.06%
Cc1cc(C)nc(SCC(=O)c2ccc(Cl)cc2)n1 -0.36%
CCOC(=O)C1=C(CCc2ccccc2)NC(=O)NC1c1ccc2ccccc2c1 (configuration not stated) 2.66%
Cc1ccc(-n2c(C)cc(C(=O)CN3C(=O)C(=O)N(C4CCCC4)C3=O)c2C)cc1 -3.59%
O=S(=O)(NC1CCCCC1N1CCN(c2ccccc2F)CC1)c1ccccc1 (configuration not stated) 2.71%
CCCc1cc(=O)oc2c(C)c(OC(C)C(=O)NCC(O)c3ccccc3)ccc12 (configuration not stated) -5.71%
CCOc1ccc(OCC(=O)Nc2c3c(nn2C(C)(C)C)CS(=O)(=O)C3)cc1 4.2%
N/C(=N\OC(=O)c1ccc([N+](=O)[O-])cc1)c1ccccn1 2.51%
COc1ccccc1-c1cnn2c(N3CCOCC3)cc(C)nc12 3.53%
O=C(Cc1ccsc1)N1CCN(S(=O)(=O)c2cc(C(F)(F)F)cc(C(F)(F)F)c2)CC1 -2.85%
O=C(Nc1nnc(C2CC2)s1)c1ccccn1 16%
Cc1cc(N/C=C\C(=O)c2ccc(Cl)c(Cl)c2)no1 -0.49%
O=C(CC(n1cncn1)C(Cl)(Cl)Cl)c1ccc([N+](=O)[O-])cc1 (configuration not stated) -0.82%
CCN(CC)CCN1C(=O)C(=O)/C(=C(/O)c2ccc(OC)c(OC)c2)C1c1ccccn1 (configuration not stated) 0.07%
COC(=O)c1sc(NC(=S)NC(=O)c2ccc(C)cc2)nc1C 1.68%
Cc1ccc(NS(=O)(=O)c2ccc(C)c(NC(=O)COc3ccc4ccccc4c3)c2)c(C)c1 3.5%
CCCCN(C)CCNC(=O)C1CCCN(S(=O)(=O)c2cccc3nsnc23)C1 (configuration not stated) -6.58%
C=CCOc1c(Br)cc(/C=N\n2nnnc2N)cc1OC 6.06%
O=C(Nc1ncc2c(n1)CC(c1ccco1)CC2=O)c1ccc(Cl)cc1 (configuration not stated) 1.31%
C=CCSc1nsc(NC(=O)Nc2cccc(C(C)=O)c2)n1 -1.06%
CCOc1ccc(N/C=C/C(=O)c2cc(OC)c(OC)c(OC)c2)cc1 -0.12%
CCOC(=O)N1CCN(C(=O)C(=O)Nc2sc3c(c2C#N)CC(C)(C)OC3)CC1 -2.63%
C=CCn1c(C)cc(C(=O)CN2C(=O)c3ccccc3C2=O)c1C -0.12%
Cc1n[nH]c(=O)c2c1nnn2Cc1ccc(F)cc1 0.06%
COC(=O)c1cccnc1NC(=S)NC(C)C -2.4%
O=C(/C=C/c1ccc2c(c1)OCO2)NCc1cn2cc(Cl)ccc2n1 -0.84%
O=c1c([N+](=O)[O-])cc(C(F)(F)F)cn1Cc1cccc(Cl)c1 0.02%
COc1ccc(CNC(=O)CCN2C(=O)c3ccccc3C2=O)cc1 3.06%
COc1ccc(CNC(=O)c2ccc3oc(C(C)C)nc3c2)cc1 -4.27%
COc1ccc2cc(S(=O)(=O)Nc3ccccn3)ccc2c1 -2.45%
CCCCNC(=S)NNC(=O)c1cc(C)on1 -1.37%
OC(c1nc2ccc(F)cc2[nH]1)C(O)c1nc2ccc(F)cc2[nH]1 (configuration not stated) -4.25%
CCCCCCC(=O)Nc1nc(C)c(-c2csc(Nc3cc(Cl)ccc3OC)n2)s1 4.86%
O=C(CSc1cccc[n+]1[O-])c1ccc(-c2ccccc2)cc1 -3.2%
Cn1cccc1-c1nc2ccccc2n1C 2.48%
O=C(NCc1cccnc1)c1ccccc1NC(=O)c1c(F)cccc1F -0.75%
COc1ccc(OC)c(NC(=O)c2ccc3c(c2)CCN3S(C)(=O)=O)c1 -4.49%
CCOC(=O)C(C)Sc1nc2ccccc2c(=O)n1CC1CCCCC1 (configuration not stated) 2.53%
COc1ccccc1CNC(=O)[C@@H]1CCCN1C(=O)[C@@H]1Cc2ccccc2CN1C(=O)OC(C)(C)C 0.82%
Cc1ccnc(N2C(=O)c3ccccc3C2Nc2ccc3c(c2)OCCO3)c1 (configuration not stated) 1.87%
CCc1ccccc1OCC(=O)Nc1ccc2c(c1)OCCO2 -5.09%
Cn1ncc2c(NNC(=O)Cc3cccc4ccccc34)ncnc21 5.78%
COCCCNC(=O)CNC(=O)c1nn(-c2ccc(OC)cc2)c(=O)c2ccccc12 -1.14%
O=C(OCc1ccc(Br)cc1)c1cccc(-c2nnc(-c3ccccc3)o2)c1 3.03%
Cc1cc(C(=O)Cn2cnc3cc([N+](=O)[O-])ccc3c2=O)c(C)n1CC1CCCO1 (configuration not stated) -6.94%
CN(Cc1ccccc1)C(=O)C(=O)c1cn(CC(=O)N2CCCC2)c2ccccc12 -3.8%
O=C(NC(=O)N1CCOCC1)c1ccccc1 0.55%
Cc1cc(NC(=O)c2ccccc2C)no1 1.41%
O=C(Oc1cccc(O)c1)C1CCCCC1 2.03%
O=C(C1CCC1)N1CCN(c2ccccc2)CC1 -0.73%
CCOC(=O)c1cnc(SC)nc1Sc1ccc(Cl)cc1Cl -1.52%
COc1ccccc1CN1CCCC(N2CCN(c3ccc(F)cc3)CC2)C1 (configuration not stated) -1.44%
Cc1cnc(NC(=O)c2ccc(Cl)nc2)s1 -0.28%
CC(CC(=O)Nc1ccc(F)cc1F)S(=O)(=O)c1ccc2c(c1)NC(=O)CO2 (configuration not stated) -2.21%
COc1ccc(/C=N/OCC(=O)N(Cc2ccccc2)c2ccccc2C(=O)O)cc1 -2.76%
Nc1cc(N2CCCCCC2)c2nonc2c1[N+](=O)[O-] 0.32%
CC(C)Sc1ncnc2c1cnn2-c1ccccc1 -2.09%
Cc1ccc2[nH]c3c(=O)n(CC(=O)NCCc4ccc(Cl)cc4)ncc3c2c1 -1.14%
CC(=O)Oc1ccc(-c2nc3c(C)cccc3c(=O)o2)cc1 -3.74%
COc1ccccc1Cc1nc(-c2ccc(C)cc2)no1 3.61%
O=C(Cn1ncc(N2CCCC2)c(Br)c1=O)c1ccc(Cl)cc1 -0.91%
O=C(NCCCc1ccccc1)c1cc(COc2c(F)cccc2F)on1 -1.08%
CCN(CC)CCN1C(=O)C(=O)/C(=C(/O)c2ccccc2)C1c1ccccc1F (configuration not stated) 1.61%
O=C(Nc1ccc(N2CCOCC2)cc1)c1ccc2c(c1)OCO2 4.41%
CSc1nnc2ccc(-c3ccc(C)cc3)nn12 -5.22%
CCCS(=O)(=O)N1CCCC(C(=O)NCc2ccco2)C1 (configuration not stated) -2%
Cc1nn(Cc2ccccc2)c(Cl)c1C(=O)OC1CCOC1=O (configuration not stated) -0.01%
COc1cccc(NC(=O)C/C(C)=N/NC(=O)C2CCCCC2)c1 -2.92%
Cc1cc(=O)oc2c1ccc1ccccc12 -1.23%
Cc1ccc(SCCC(=O)OCC(=O)Nc2ncc(Cl)cc2Cl)cc1 3.89%
COC(=O)C1=C(O)/C(=C/c2ccc(OCC(=O)Nc3ccccc3)cc2)N=C1C 3.09%
Cc1cccc(NC(=O)c2ccc(COc3ccccc3[N+](=O)[O-])o2)n1 -1.06%
COCCn1c(N)c(NCc2ccccc2)c(=O)[nH]c1=O 7.03%
Cc1cc(C)cc(NC(=O)NC2CCCCCCC2)c1 -3.82%
